PubChem BioAssay
The source made the active and inactive calls.

Experiments:
[1] = biological target: Albumin (Bos taurus) (UniProt P02769); assay: compounds binding labelled BSA control protein – biochemical, small-molecule microarray, Alexa647 label, 635/667 nm fluorescence, artefact control for SMM control protein annotation, profiling panel (AID 1118); settings: BSA-A647 binding, fluorescence 635 nm, higher = more signal;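 further: score merges 667 nm emission intensity and signal-to-noise per printed compound spot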
Albumin (Bos taurus), sequence (P02769 whole entry, looked up): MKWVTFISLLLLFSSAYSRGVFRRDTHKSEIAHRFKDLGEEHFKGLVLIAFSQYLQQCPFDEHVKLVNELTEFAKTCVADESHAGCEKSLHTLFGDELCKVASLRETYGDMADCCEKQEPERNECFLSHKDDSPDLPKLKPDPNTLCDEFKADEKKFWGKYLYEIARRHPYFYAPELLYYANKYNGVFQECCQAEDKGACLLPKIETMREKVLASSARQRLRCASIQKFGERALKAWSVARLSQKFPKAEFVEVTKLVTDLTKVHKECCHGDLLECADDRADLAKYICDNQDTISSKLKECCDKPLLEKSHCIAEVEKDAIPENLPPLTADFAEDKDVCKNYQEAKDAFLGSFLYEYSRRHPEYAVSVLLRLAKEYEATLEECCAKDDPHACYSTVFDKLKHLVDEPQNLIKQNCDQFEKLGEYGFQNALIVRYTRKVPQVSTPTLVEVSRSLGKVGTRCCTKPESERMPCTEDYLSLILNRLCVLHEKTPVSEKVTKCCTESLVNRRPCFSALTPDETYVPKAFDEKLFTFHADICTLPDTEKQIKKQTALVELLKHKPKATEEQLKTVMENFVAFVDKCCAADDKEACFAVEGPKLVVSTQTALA

[2] = probe aXIP binding to arrayed compounds – biochemical, NeuroSMM set, 635/667 nm fluorescence, primary screen (AID 1119); settings: small-molecule microarray, higher = more signal, called active from +8 up or from −8 down;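 further: probe is the protein aXip251-270 applied at 1 µg/mL to compound-printed slides; binding of probe to printed compounds measured as 667 nm fluorescence plus signal to noise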
[3] = probe aNOTCH3 binding on compound microarray – biochemical, small-molecule microarray, 635/667 nm fluorescence, primary screen (AID 1120); settings: higher = more signal;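 further: probe is a biotin-tagged antibody raised against NOTCH3 rather than NOTCH3 protein; score merges spot fluorescence near 667 nm with spot signal to noise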
[4] = probe aNOTCH2 binding on compound microarray – biochemical, small-molecule microarray, 635/667 nm fluorescence, primary screen (AID 1121); settings: higher = more signal;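 further: score merges feature fluorescence read at 667 nm with its signal to noise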
[5] = biological target: Carbonic anhydrase 2 (Homo sapiens) (UniProt P00918); assay: compounds binding carbonic anhydrase 2 – biochemical, small-molecule microarray, Alexa647-labelled CAII, profiling panel (AID 1122); settings: CAII-A647 binding fluorescence, higher = more signal
[6] = COS7 lysate on small-molecule microarray, probe aHis, 635 nm (AID 1123); settings: COS7 cell lysate, fluorescence, higher = more signal;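 further: z-score combines 667nm fluorescence intensity with signal-to-noise per printed compound spot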
[7] = probe aLAP1 signal on lysate-treated microarray – cell lysate, small-molecule microarray, COS7 lysate, primary screen (AID 1124); settings: probe aLAP1, fluorescence, higher = more signal;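 further: lysate comes from COS7 cells expressing LAP1 and is applied at 0.3 µg/mL; score merges spot fluorescence near 667 nm with signal-to-noise over triplicate slides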
[8] = system: Sam68 (KHDRBS1); assay: compounds binding KHDRBS1 protein – biochemical, small-molecule microarray, 635 nm fluorescence, primary screen (AID 1125); settings: higher = more signal;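 further: score merges 667 nm channel intensity with signal to noise over triplicate slides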
[9] = system: Chordin-like protein 2 (CHRDL2); assay: compounds binding chordin-like 2 – biochemical, small-molecule microarray, 635 nm fluorescence, primary screen (AID 1126); settings: fluorescence 635 nm, higher = more signal;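 further: printed compound slides probed with Chrdl2 protein at 4 µg/mL for 1 h at 4 C; score merges 667 nm emission intensity with signal to noise over three replicate slides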
[10] = biological target: Concanavalin-A (Canavalia ensiformis) (UniProt P02866); assay: compounds binding concanavalin A lectin – biochemical, small-molecule microarray, Alexa647 label, 635 nm, artefact control for SMM control protein annotation, primary screen (AID 1127); settings: ConA-A647 binding fluorescence, higher = more signal;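 further: z combines 667 nm emission intensity with signal-to-noise across three replicate slides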
Concanavalin-A (Canavalia ensiformis), sequence (P02866 whole entry, looked up): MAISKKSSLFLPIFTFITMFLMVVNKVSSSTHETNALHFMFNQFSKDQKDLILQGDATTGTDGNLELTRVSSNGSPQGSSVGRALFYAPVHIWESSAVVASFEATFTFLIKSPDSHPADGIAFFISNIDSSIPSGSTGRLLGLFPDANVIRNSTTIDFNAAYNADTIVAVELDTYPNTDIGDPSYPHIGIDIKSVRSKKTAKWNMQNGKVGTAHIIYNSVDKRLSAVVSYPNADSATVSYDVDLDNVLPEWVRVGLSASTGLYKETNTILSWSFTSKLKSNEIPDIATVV

[11] = compounds binding Alexa647 anti-His antibody – biochemical, small-molecule microarray, 635 nm fluorescence, artefact control for SMM control protein annotation, primary screen (AID 1128); settings: higher = more signal;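 further: score merges feature fluorescence with signal-to-noise for each printed compound spot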
[12] = system: Human papillomavirus type 1a E7 protein (residues 1-88); assay: HPV1a E7 small-molecule binders, primary screen, biochemical, small-molecule microarray, residues 1-88, 635 nm (AID 1129); settings: small-molecule microarray binding, fluorescence 635 nm; higher = more signal
[13] = biological target: Focal adhesion kinase 1 (Homo sapiens) (UniProt Q05397); assay: PTK2 protein binding on printed compound slides – biochemical, small-molecule microarray, 635/667 nm fluorescence, BSA, DTT, primary screen (AID 1130); settings: 635 nm fluorescence, higher = more signal;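 further: composite of spot emission at 667 nm and signal to noise over triplicate slides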
Focal adhesion kinase 1 (Homo sapiens), sequence (Q05397 whole entry, looked up): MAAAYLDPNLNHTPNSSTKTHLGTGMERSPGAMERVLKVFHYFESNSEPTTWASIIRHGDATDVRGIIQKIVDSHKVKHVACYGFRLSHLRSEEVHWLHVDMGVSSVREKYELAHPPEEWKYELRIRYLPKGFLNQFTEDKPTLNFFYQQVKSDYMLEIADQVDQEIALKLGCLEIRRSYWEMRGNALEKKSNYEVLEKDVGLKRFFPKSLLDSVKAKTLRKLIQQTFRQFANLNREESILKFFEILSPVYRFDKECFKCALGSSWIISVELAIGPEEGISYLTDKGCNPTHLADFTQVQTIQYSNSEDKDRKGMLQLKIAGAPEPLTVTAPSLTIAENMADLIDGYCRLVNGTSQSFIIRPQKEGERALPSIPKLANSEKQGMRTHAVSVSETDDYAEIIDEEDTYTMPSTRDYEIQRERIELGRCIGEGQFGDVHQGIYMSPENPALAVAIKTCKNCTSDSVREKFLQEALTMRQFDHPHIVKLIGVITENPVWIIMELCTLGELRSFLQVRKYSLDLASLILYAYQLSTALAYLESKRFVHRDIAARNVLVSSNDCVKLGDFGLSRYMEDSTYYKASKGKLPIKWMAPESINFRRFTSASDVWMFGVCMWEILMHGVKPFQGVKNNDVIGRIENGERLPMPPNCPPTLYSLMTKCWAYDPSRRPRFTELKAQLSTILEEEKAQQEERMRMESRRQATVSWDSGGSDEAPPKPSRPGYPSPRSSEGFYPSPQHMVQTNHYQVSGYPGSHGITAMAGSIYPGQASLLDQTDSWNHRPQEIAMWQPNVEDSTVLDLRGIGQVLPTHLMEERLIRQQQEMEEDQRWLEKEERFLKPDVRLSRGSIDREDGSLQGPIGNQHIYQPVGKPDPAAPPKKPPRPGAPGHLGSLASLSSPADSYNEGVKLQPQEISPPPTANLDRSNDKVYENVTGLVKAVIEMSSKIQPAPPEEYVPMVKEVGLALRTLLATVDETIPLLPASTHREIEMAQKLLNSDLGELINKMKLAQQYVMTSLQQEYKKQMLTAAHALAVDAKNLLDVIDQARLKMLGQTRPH

[14] = system: Fibrinogen (Alexa647-labelled); assay: Alexa647-fibrinogen binding to printed small molecules – biochemical, small-molecule microarray, 635/667 nm fluorescence, artefact control for SMM control-protein annotation, profiling panel (AID 1131); settings: fibrinogen-A647 binding fluorescence, higher = more signal;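 further: z-score merges 667 nm fluorescence with per-spot signal-to-noise over triplicate slides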
[15] = biological target: Follistatin (Homo sapiens) (UniProt P19883); assay: FST protein binding to printed compounds – biochemical, small-molecule microarray, 635/667 nm fluorescence, primary screen (AID 1132); settings: 635 nm fluorescence, higher = more signal
Follistatin (Homo sapiens), sequence (P19883 whole entry, looked up): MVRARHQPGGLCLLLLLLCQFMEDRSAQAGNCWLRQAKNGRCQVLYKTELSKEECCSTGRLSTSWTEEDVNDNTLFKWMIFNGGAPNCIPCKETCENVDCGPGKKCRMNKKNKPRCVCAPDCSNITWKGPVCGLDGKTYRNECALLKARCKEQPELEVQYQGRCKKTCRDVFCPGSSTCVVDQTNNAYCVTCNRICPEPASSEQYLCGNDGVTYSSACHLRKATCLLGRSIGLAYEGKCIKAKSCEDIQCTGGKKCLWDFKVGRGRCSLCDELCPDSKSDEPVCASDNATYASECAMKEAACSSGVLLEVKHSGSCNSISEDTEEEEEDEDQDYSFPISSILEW

[16] = biological target: Fibroblast growth factor 2 (Homo sapiens) (UniProt P09038); assay: basic fibroblast growth factor binding to printed compounds – biochemical, small-molecule microarray, 635/667 nm fluorescence, primary screen (AID 1133); settings: FGF2, fluorescence 635/667, higher = more signal
Fibroblast growth factor 2 (Homo sapiens), sequence (P09038 whole entry, looked up): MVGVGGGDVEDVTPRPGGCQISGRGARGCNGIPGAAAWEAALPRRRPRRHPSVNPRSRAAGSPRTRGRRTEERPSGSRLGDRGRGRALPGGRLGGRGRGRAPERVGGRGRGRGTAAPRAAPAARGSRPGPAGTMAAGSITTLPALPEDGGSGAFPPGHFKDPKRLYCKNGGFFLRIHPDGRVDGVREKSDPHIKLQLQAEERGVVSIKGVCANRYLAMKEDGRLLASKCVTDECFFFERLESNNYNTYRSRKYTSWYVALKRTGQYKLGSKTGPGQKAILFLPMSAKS

[17] = JC-1 mitochondrial potential readout, lung cancer cells – cell-based, A549, JC-1 fluorescence, basal, 24 h, 100 nL, profiling panel (AID 1138); settings: higher = more signal;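 further: A549 lung adenocarcinoma cells under basal conditions with no added stimulus; test concentration not given here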
[18] = system: Lefty1; assay: Lefty1 protein binding to printed compounds – biochemical, small-molecule microarray, 635/667 nm fluorescence, primary screen (AID 1139); settings: fluorescence 635/667, higher = more signal
[19] = system: wheat germ agglutinin (Triticum aestivum), Alexa647-labelled; assay: Alexa647-WGA lectin binding to printed small molecules – biochemical, small-molecule microarray, 635/667 nm fluorescence, artefact control for SMM control-protein annotation, profiling panel (AID 1140); settings: WGA-A647 binding, 635 nm fluorescence, higher = more signal;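 further: score merges 667 nm feature emission with signal to noise over triplicate slides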
[20] = biological target: Luciferin 4-monooxygenase (Photinus pyralis) (UniProt P08659); assay: inhibition of purified Photinus pyralis luciferase – biochemical, luminescence, purified enzyme, 2006 set, primary screen (AID 1141); settings: purified firefly luciferase, SteadyGlo luminescence, 30 min; higher = more signal, called active from +8 up or from −8 down;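 further: cell-free assay with purified firefly luciferase at 100 ng per well in PBS; test concentration not given here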
Luciferin 4-monooxygenase (Photinus pyralis), sequence (P08659 whole entry, looked up): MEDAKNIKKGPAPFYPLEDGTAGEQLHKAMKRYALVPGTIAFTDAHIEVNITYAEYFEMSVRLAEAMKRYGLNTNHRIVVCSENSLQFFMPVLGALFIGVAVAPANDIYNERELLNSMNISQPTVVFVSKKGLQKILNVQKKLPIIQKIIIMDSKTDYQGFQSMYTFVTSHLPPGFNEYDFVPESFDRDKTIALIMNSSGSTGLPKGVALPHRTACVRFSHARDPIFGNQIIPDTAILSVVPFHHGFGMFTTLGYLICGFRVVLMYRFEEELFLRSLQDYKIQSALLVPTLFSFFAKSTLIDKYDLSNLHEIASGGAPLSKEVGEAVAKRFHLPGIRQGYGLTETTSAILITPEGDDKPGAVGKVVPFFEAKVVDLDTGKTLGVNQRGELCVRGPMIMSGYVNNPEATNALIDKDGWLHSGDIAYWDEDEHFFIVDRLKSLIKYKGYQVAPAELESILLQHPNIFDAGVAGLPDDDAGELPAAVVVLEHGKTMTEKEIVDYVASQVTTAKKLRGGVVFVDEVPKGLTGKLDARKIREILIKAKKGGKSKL

Row | Structure (SMILES) | composite z-score [1] | composite Z-score [2] | composite z-score [3] | composite z-score [4] | composite z-score [5] | composite z-score [6] | composite z-score [7] | composite z-score [8] | composite z-score [9] | composite z-score [10] | composite z-score [11] | composite z-score [12] | composite z-score [13] | composite z-score [14] | composite z-score [15] | composite z-score [16] | z-score [17] | composite z-score [18] | composite z-score [19] | z-score [20]
1 | C=C[C@H](C)[C@@H](OC(=O)Nc1ccc(OC)cc1)c1ccc(O)c2ccccc12 | -0.964 | -0.734 (inactive) | -0.118 | -0.167 | 0.742 | 0.832 | 0.152 | 0.357 | 0.257 | -0.365 | 0.965 | 0.0812 | -0.603 | -0.95 | 0.999 | 0.0495 | -1.64 | 1.04 | -0.235 | -5.17 (inactive)
2 | O=C1O[C@@H](c2ccccc2)[C@@H](c2ccccc2)N2[C@@H](c3ccccc3OCCO)[C@]3(C(=O)Nc4ccccc43)[C@@H](C(=O)Nc3nc4ccccc4s3)[C@H]12 | 0.827 | 0.703 (inactive) | 1.38 | -0.181 | 0.619 | 2.89 | 0.485 | 1.25 | -0.111 | 1.16 | 0.858 | 1.23 | 0.467 | 0.865 | 0.778 | 0.188 | -2 | 1.62 | 1.17 | -0.237 (inactive)
3 | C=CCN1C(=O)[C@@]2(CC=C)N=C(c3ccc(OCCCO)cc3)O[C@H]2c2ccccc21 | 0.272 | 0.33 (inactive) | 0.323 | 0.189 | 0.614 | 3.3 | 1.05 | 1.3 | 1.33 | 1.05 | 2.12 | 1.2 | 0.743 | 0.576 | 1.49 | 1.76 | 2.66 | 1.17 | 0.503 | -9.06 (active)
4 | O=C1O[C@@H](c2ccccc2)[C@@H](c2ccccc2)N2[C@@H](c3ccccc3OCCO)[C@]3(C(=O)Nc4ccc(C#CC5=CCCCC5)cc43)[C@@H](C(=O)N3CCCCCCC3)[C@H]12 | 0.407 | 7.47 (inactive) | 2.16 | 1.08 | 1.04 | 4.3 | 1.29 | 1.31 | 1.68 | 1.09 | 1.53 | 1.32 | 3.35 | 0.487 | 1.48 | 0.095 | -0.489 | 1.63 | 1.64 | -1.16 (inactive)
5 | CCCC[C@H]1OB(O)C[C@H]2C1=C(COC)C[C@H]1C(=O)N(C)C(=O)[C@H]12 | -0.126 | -0.618 (inactive) | -0.0328 | -0.201 | 0.39 | 0.502 | 0.0459 | 0.462 | 0.245 | 0.744 | 0.415 | -0.292 | 0.18 | 0.144 | 0.824 | 0.846 | 0.145 | 0.896 | 0.631 | -0.656 (inactive)
6 | C=CCNC(=O)[C@@H]1[C@H]2C(=O)O[C@H](c3ccccc3)[C@H](c3ccccc3)N2[C@H](c2ccc(O)cc2)[C@@]12C(=O)Nc1ccc(C#CCNC(N)=O)cc12 | 0.118 | 0.0219 (inactive) | -0.169 | -0.166 | 0.352 | 0.636 | 0.73 | 0.512 | -0.671 | 0.0889 | -0.22 | -0.222 | 0.186 | -0.609 | 0.842 | -0.598 | -1.27 | 0.538 | 0.414 | -0.895 (inactive)
